Source: PubChem BioAssay (NCI)
The panel holds about 83,000 compounds, 20% with a hit somewhere; the sample as a whole holds those more often.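 Single-dose data. Exposure time 48 hours. Values below 10 considered active.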 Activity calls are given as the source filed them.

Key:
Test in all cases: NCI-60 one-dose screen, 48 h (100 = growth as untreated, 0 = no growth, -100 = all killed)
Settings in all cases: 10 µM unless noted
SK-MEL-2 melanoma = system: SK-MEL-2 melanoma
EKVX NSCLC = system: EKVX NSCLC
SN12C renal = system: SN12C renal
UO-31 renal = system: UO-31 renal
TK-10 renal = system: TK-10 renal
ACHN renal = system: ACHN renal
CAKI-1 renal = system: CAKI-1 renal
A498 renal = system: A498 renal
CCRF-CEM leukemia = system: CCRF-CEM leukemia
MOLT-4 leukemia = system: MOLT-4 leukemia
SR leukemia = system: SR leukemia
RPMI-8226 leukemia = system: RPMI-8226 leukemia
OVCAR-8 ovarian = system: OVCAR-8 ovarian
OVCAR-5 ovarian = system: OVCAR-5 ovarian
OVCAR-4 ovarian = system: OVCAR-4 ovarian
SK-OV-3 ovarian = system: SK-OV-3 ovarian
IGROV1 ovarian = system: IGROV1 ovarian
OVCAR-3 ovarian = system: OVCAR-3 ovarian
HS 578T breast = system: HS 578T breast
NCI/ADR-RES ovarian = system: NCI/ADR-RES ovarian

Measured: growth

CC[C@]12C=CCN3CC[C@@]4(c5ccc(OC)cc5N(C)[C@H]4[C@@](O)(C(=O)OC)[C@@H]1OC(=O)CCC[P+](c1ccccc1)(c1ccccc1)c1ccccc1)[C@@H]32
active: SK-MEL-2 melanoma -65.3% | SN12C renal 2.73% | MOLT-4 leukemia 5.41% | SR leukemia 9.57% | RPMI-8226 leukemia -12.6% | OVCAR-8 ovarian 3.13% | OVCAR-4 ovarian -3.58% | SK-OV-3 ovarian -21% | IGROV1 ovarian -0.0574% | OVCAR-3 ovarian -2.49%
inactive: EKVX NSCLC 10.3% | UO-31 renal 80% | TK-10 renal 22.3% | ACHN renal 89.9% | CAKI-1 renal 52.2% | A498 renal 13.7% | CCRF-CEM leukemia 11.1% | OVCAR-5 ovarian 21.4% | HS 578T breast 25.5% | NCI/ADR-RES ovarian 100%

CCN1CCN(c2cc(C)nc(N(CCNc3ccnc4cc(Cl)ccc34)Cc3ccc4c(c3)OCO4)n2)CC1
inactive: EKVX NSCLC 22.2% | SN12C renal 74.4% | CAKI-1 renal 53.6% | OVCAR-5 ovarian 40.5% | OVCAR-4 ovarian 19.8% | IGROV1 ovarian 10.2% | HS 578T breast 30%
active: SK-MEL-2 melanoma -82.8% | UO-31 renal -30.6% | TK-10 renal -48% | ACHN renal 0.724% | A498 renal -1.76% | CCRF-CEM leukemia -18.5% | MOLT-4 leukemia -34.1% | SR leukemia -44.9% | RPMI-8226 leukemia -19.3% | OVCAR-8 ovarian 3.09% | SK-OV-3 ovarian -16.2% | OVCAR-3 ovarian -55.8% | NCI/ADR-RES ovarian -13.9%

CCCCCCCCCCCCCOC(=O)c1c(C)[nH]c(/C=C2\N=C(c3ccc[nH]3)C=C2OC)c1C
inactive: EKVX NSCLC 52.3% | SN12C renal 40.7% | TK-10 renal 34.4% | A498 renal 10.3% | CCRF-CEM leukemia 17.8% | MOLT-4 leukemia 22.8% | RPMI-8226 leukemia 11.2% | OVCAR-8 ovarian 18.3% | OVCAR-5 ovarian 44% | OVCAR-4 ovarian 55.8% | SK-OV-3 ovarian 47.4% | IGROV1 ovarian 22% | OVCAR-3 ovarian 11.3% | HS 578T breast 18% | NCI/ADR-RES ovarian 22.5%
active: SK-MEL-2 melanoma -42.1% | UO-31 renal -54.4% | ACHN renal 8.11% | CAKI-1 renal -7.49% | SR leukemia -10.8%

S=c1[nH]c(=S)c2c(-c3ccccc3)c(-c3ccccc3)oc2[nH]1
inactive: SK-MEL-2 melanoma 99.6% | EKVX NSCLC 103% | SN12C renal 95.3% | UO-31 renal 81.6% | TK-10 renal 124% | ACHN renal 106% | CAKI-1 renal 101% | A498 renal 70.9% | CCRF-CEM leukemia 114% | MOLT-4 leukemia 101% | SR leukemia 94.2% | RPMI-8226 leukemia 107% | OVCAR-8 ovarian 110% | OVCAR-5 ovarian 95.2% | OVCAR-4 ovarian 95.2% | SK-OV-3 ovarian 103% | IGROV1 ovarian 99.6% | OVCAR-3 ovarian 105% | HS 578T breast 104% | NCI/ADR-RES ovarian 103%

C=C(C)[C@@H]1CCC[C@]2(C(=O)N3CCN(C)CC3)CC[C@]3(C)[C@@H](CC[C@@H]4[C@@]5(C)CC/C(=N\NC(=O)c6ccncc6)C(C)(C)[C@@H]5CC[C@]43C)[C@@H]12
active: SR leukemia 7.99%
inactive: SK-MEL-2 melanoma 106% | EKVX NSCLC 111% | SN12C renal 80.1% | UO-31 renal 73.4% | TK-10 renal 116% | ACHN renal 88.3% | CAKI-1 renal 80.7% | A498 renal 119% | CCRF-CEM leukemia 25.9% | MOLT-4 leukemia 55.9% | RPMI-8226 leukemia 78.2% | OVCAR-8 ovarian 96.7% | OVCAR-5 ovarian 80.1% | OVCAR-4 ovarian 91.5% | SK-OV-3 ovarian 109% | IGROV1 ovarian 82.7% | OVCAR-3 ovarian 95.5% | HS 578T breast 103% | NCI/ADR-RES ovarian 99.3%

O=C(N/N=C/c1cc(Cl)ccc1O)c1ccccc1Nc1ccnc(C(F)(F)F)c1
inactive: SK-MEL-2 melanoma 90.7% | EKVX NSCLC 22.9% | SN12C renal 20.7% | UO-31 renal 21.1% | TK-10 renal 46.4% | ACHN renal 14.9% | CAKI-1 renal 34.6% | A498 renal 65.7% | CCRF-CEM leukemia 12.4% | MOLT-4 leukemia 55% | SR leukemia 105% | RPMI-8226 leukemia 47.2% | OVCAR-8 ovarian 63.5% | OVCAR-5 ovarian 57.4% | OVCAR-4 ovarian 28.7% | SK-OV-3 ovarian 25% | IGROV1 ovarian 92.5% | OVCAR-3 ovarian 38% | HS 578T breast 75% | NCI/ADR-RES ovarian 22.6%

COC(=O)c1ccc(NC(=O)Nc2ccc(C(=O)OC)cc2)cc1
inactive: SK-MEL-2 melanoma 88% | EKVX NSCLC 118% | SN12C renal 78.9% | UO-31 renal 96.9% | TK-10 renal 101% | ACHN renal 104% | CAKI-1 renal 124% | A498 renal 81.3% | CCRF-CEM leukemia 90.8% | MOLT-4 leukemia 79.9% | SR leukemia 78.9% | RPMI-8226 leukemia 89.9% | OVCAR-8 ovarian 104% | OVCAR-5 ovarian 102% | OVCAR-4 ovarian 113% | SK-OV-3 ovarian 99.3% | IGROV1 ovarian 106% | OVCAR-3 ovarian 113% | HS 578T breast 92.8% | NCI/ADR-RES ovarian 108%

O=C(N/N=C\c1ccccc1S(=O)(=O)O)N/N=C/c1ccccc1S(=O)(=O)O
inactive: SK-MEL-2 melanoma 99.8% | EKVX NSCLC 102% | SN12C renal 102% | UO-31 renal 92.5% | TK-10 renal 100% | ACHN renal 98.7% | CAKI-1 renal 88.7% | A498 renal 101% | CCRF-CEM leukemia 102% | MOLT-4 leukemia 92.3% | SR leukemia 90.3% | RPMI-8226 leukemia 94.6% | OVCAR-8 ovarian 100% | OVCAR-5 ovarian 97.1% | OVCAR-4 ovarian 109% | SK-OV-3 ovarian 108% | IGROV1 ovarian 109% | OVCAR-3 ovarian 108% | HS 578T breast 93.9% | NCI/ADR-RES ovarian 103%

CC(=O)c1sc2sc(C(C)=O)c(C)c2c1C
active: A498 renal -82.4%
inactive: SK-MEL-2 melanoma 107% | EKVX NSCLC 42.8% | SN12C renal 98% | UO-31 renal 88.4% | TK-10 renal 74.9% | ACHN renal 98.9% | CAKI-1 renal 86.4% | CCRF-CEM leukemia 63.6% | MOLT-4 leukemia 85.5% | SR leukemia 75.6% | RPMI-8226 leukemia 66.7% | OVCAR-8 ovarian 84% | OVCAR-5 ovarian 93.2% | OVCAR-4 ovarian 108% | SK-OV-3 ovarian 81.2% | IGROV1 ovarian 101% | OVCAR-3 ovarian 110% | HS 578T breast 92% | NCI/ADR-RES ovarian 95.6%

Cc1ccc(-c2csc(N(C(=O)N3CCN(c4cc5c(cc4F)c(=O)c(C(=O)O)cn5C4CC4)CC3)c3ccccc3)n2)cc1
inactive: EKVX NSCLC 20.9% | TK-10 renal 20.6% | CCRF-CEM leukemia 21% | MOLT-4 leukemia 16.6% | SR leukemia 20.2% | RPMI-8226 leukemia 17.6% | OVCAR-8 ovarian 15.6% | OVCAR-5 ovarian 13.2% | OVCAR-4 ovarian 28.4% | SK-OV-3 ovarian 28.2% | IGROV1 ovarian 12.5% | HS 578T breast 33.5%
active: SK-MEL-2 melanoma -4.42% | SN12C renal 9.07% | UO-31 renal 7.46% | ACHN renal 5.63% | CAKI-1 renal 2.42% | A498 renal 7.58% | OVCAR-3 ovarian 7.88% | NCI/ADR-RES ovarian 6.88%

CC/C(Cc1ccccc1)=C(\c1ccc(OCCCN(C)C)cc1)c1ccc(OC(=O)NCc2ccccc2)cc1
inactive: SK-MEL-2 melanoma 97.5% | EKVX NSCLC 78% | SN12C renal 77.2% | UO-31 renal 61.5% | TK-10 renal 92.2% | ACHN renal 97.4% | CAKI-1 renal 93.6% | A498 renal 85.2% | CCRF-CEM leukemia 58.3% | MOLT-4 leukemia 45.4% | RPMI-8226 leukemia 60.4% | OVCAR-8 ovarian 76.1% | OVCAR-5 ovarian 90.6% | OVCAR-4 ovarian 75.7% | SK-OV-3 ovarian 91.2% | IGROV1 ovarian 59% | OVCAR-3 ovarian 87.8% | HS 578T breast 73.4% | NCI/ADR-RES ovarian 81.4%
active: SR leukemia -22%

CCN(CC)CCCOc1ccc2ncnc(Nc3ccc(Oc4cccc(C(F)(F)F)c4)c(Cl)c3)c2c1
inactive: EKVX NSCLC 23.4% | SN12C renal 47.1% | TK-10 renal 25.7% | A498 renal 21.3% | OVCAR-8 ovarian 16.9% | SK-OV-3 ovarian 13.4%
active: SK-MEL-2 melanoma -14.7% | UO-31 renal 0.274% | ACHN renal -13.4% | CAKI-1 renal -24.4% | CCRF-CEM leukemia 1.81% | MOLT-4 leukemia 0.414% | SR leukemia -3.44% | RPMI-8226 leukemia -29.8% | OVCAR-5 ovarian 5.73% | OVCAR-4 ovarian 7.23% | IGROV1 ovarian -52.6% | OVCAR-3 ovarian -34.8% | HS 578T breast -32.8% | NCI/ADR-RES ovarian 2.21%

COC(=O)c1cc(Br)ccc1O
inactive: SK-MEL-2 melanoma 101% | EKVX NSCLC 113% | SN12C renal 99.5% | UO-31 renal 95.1% | TK-10 renal 95.5% | ACHN renal 99.5% | CAKI-1 renal 101% | A498 renal 101% | CCRF-CEM leukemia 98.6% | MOLT-4 leukemia 103% | SR leukemia 89.2% | RPMI-8226 leukemia 94.5% | OVCAR-8 ovarian 103% | OVCAR-5 ovarian 100% | OVCAR-4 ovarian 110% | SK-OV-3 ovarian 108% | IGROV1 ovarian 110% | OVCAR-3 ovarian 117% | HS 578T breast 117% | NCI/ADR-RES ovarian 107%

CCCCCN(CCCCC)CC(O)c1cc(C)c2ccc3cc(C(C)C)ccc3c2c1 (stereo not given)
inactive: SK-MEL-2 melanoma 82.6% | EKVX NSCLC 63.2% | UO-31 renal 51.8% | TK-10 renal 75.5% | CAKI-1 renal 57.7% | A498 renal 19.5% | OVCAR-4 ovarian 19.4% | SK-OV-3 ovarian 85.6%
active: SN12C renal -52.9% | ACHN renal -77.8% | CCRF-CEM leukemia -7.34% | MOLT-4 leukemia -21.5% | SR leukemia -12.9% | RPMI-8226 leukemia -18.6% | OVCAR-8 ovarian -35.9% | OVCAR-5 ovarian -28.2% | IGROV1 ovarian -12.8% | OVCAR-3 ovarian -47.7% | HS 578T breast -24% | NCI/ADR-RES ovarian -54.6%

CN1CCN(c2ccc3nc4c(nc3c2C(F)(F)F)C(=O)c2ncccc2C4=O)CC1
inactive: TK-10 renal 80.3% | CAKI-1 renal 33.1% | RPMI-8226 leukemia 27.6% | SK-OV-3 ovarian 29.7% | NCI/ADR-RES ovarian 10.1%
active: SK-MEL-2 melanoma -34.5% | EKVX NSCLC 5.13% | SN12C renal -95.4% | UO-31 renal -19.1% | ACHN renal -44.2% | A498 renal -21.1% | CCRF-CEM leukemia 5.71% | MOLT-4 leukemia -36.4% | SR leukemia -27.2% | OVCAR-8 ovarian -10.9% | OVCAR-5 ovarian -90.4% | OVCAR-4 ovarian -91.1% | IGROV1 ovarian -32.6% | OVCAR-3 ovarian -27.9% | HS 578T breast -16%
